Test results reported in the supplement of paper PMC6555819.

system: VDR:RXRa (NR concentration 270 nM, RXRa partner concentration 90 nM); assay: PBM binding z-score (relative to random genomic background probes); higher = stronger binding; sequences stand for … in GC…GCGATTGACAGCGTAGAATGAAGG
Procedure: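 Protein-binding microarray (Agilent 4x180K custom design, double-stranded 60-nt probes: 5' GC cap, 34-nt variable region, 24-nt constant primer region; full probe sequence given). Purified or IVT nuclear receptor:RXRα heterodimers (3:1 NR:RXRα, mostly 270:90 nM) or homodimers were incubated for 1 h in PBS with 2% milk and no ligand, then detected with Alexa488 antibodies. Fluorescence from o1-orientation probes (~5 replicates averaged) was converted to z-scores against 500 random hg19 background probes. Variable regions are seed direct-repeat (DR0–DR5) sites, all their single-nucleotide variants and half-site ablations.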

| Sequence | PBM binding z-score |
| --- | --- |
| TGAATGAGGTTAAAGATCGGGGAACGTGGCGTCG | 1.61 |
| ACTAGTTGGTCAGCTGAGATCACACACAATTCGG | 0.193 |
| GCTCGGAGGACAAGGTCAGAGATTTGTCCGTAGA | 1.22 |
| CCTGCTAGGTCATGGTCAGATAATCTACAGTATG | 1.62 |
| TAGCCAAGGTCATGGGCCAGTATACCACGCGAAC | 4.51 |
| TCGCGTAGGTTAGGGGCATTCAGAATGGCGTCGA | 0.397 |
| CGAACTAGGTCATTGACAAGACAGTGAATAGTAA | 1.89 |
| ATCTCTAGGTATCAAGTTCAGTGAAAGAGAGGAC | 1.94 |
| AATACAGGGTCATCGTAGGCCAGTGTACGCACAG | 5.18 |
| CCGACTGGGGCATAAGGATACCATAAGCCAGCCC | -0.657 |
| GCGACTGGGGCATCAGCAGGTTACCATTACTTAA | -0.244 |
| CATCCAAGGTCAGAGAGGTCAGTGAATGCCGAGT | 7.55 |
| AGAATGAGGTGATTAAGATCAGGGAATTGCGGTC | 0.0675 |
| ACAGACAGGTGATGAAGGTAACTCATGCTATCAT | 0.111 |
| TCATGTAGGTAAAAGGTGAAAGTCGGTGTGGTAA | 1.57 |
| CGTCCAAGGTCAAAGGTCAGAGAAGAGATGACGG | 6.75 |
| GCTTACGGATCAAAGGTTATAGCATGAATAGAAT | 1.52 |
| TAGCCTGGGTCATGGGCCAGTATACCACGCGAAC | 1.82 |
| CCGACTGGGGCAGAAAGGTTGCCATACCATCCGG | -0.0793 |
| CTCGAAAGGTCGTGCTCAGGTGAGTATACCAAAC | 3.39 |

| Sequence | PBM binding z-score |
| --- | --- |
| ACTAGCAGGCCAAGTTTCGGTCACTCAAACAAAG | -0.204 |
| ACTAGTTGGTCAGCTGAGGTCAAACACAATTCGG | 4.9 |
| CCTACTGGGCCAAGGTTATTGATCAGTCAAAGCA | -0.0867 |
| CCTTACGGGTCAAGGTTTTAGCACGGGTGGTACG | 2.82 |
| ATCGAAAGGTCGAAGTTGAGTATACCCACCCGAA | 3.08 |
| CTCGAAAGGTCGTGCTCAGGTAAGTATACCAAAC | 3.36 |
| ATCGAAAGGTCGAGGTGATTATAGAGAAAGGGAA | 2.43 |
| CAAACTAGGTCACAGAGGCCAAAGTCCGTGCGTA | 6.5 |
| CGAGCTAGGTCAAGGACAGTGAATCTCCGCACGC | 0.904 |
| TCAAATAGGTAAATGCTAGGTGAAAGTCCGATCT | 0.866 |
| TCAATGAGGTTAAAGATCAGGGAACGTGGCGTCG | 2.04 |
| TCTGCTAGGTCAGTTGGTCAGTTAACGAGCTGCC | 0.0446 |
| CATACTGGGCCAAAAAGGTCATTGATGCCGATAA | 5.08 |
| AGAACGAGGGCAATGAGTAGATAGCACGGGTGGC | 1.15 |
| CAGCCTAGCTCAGGGCCAGTATAGGAGGAACGTT | -0.907 |
| CCTACTGGGCCATTCATAGGTCATTGATCATATG | 1.24 |
| ACTTACGGGTTAACGAGGTTATAGCACGCGTATA | 6.31 |
| AGAATGAGGTTACAAAAGATCAGGGAAACGCTTG | 1.24 |
| TCATATAGGTAATGCAGGTGAAAGTCGGCATCTA | 0.862 |
| CCTTACGTGTCACTCCAGGTTATAGCATCGGAGT | 1.33 |
